Sampled rows, rich in hits. Any-hit rate of the full collection: about 7.6%.
CRE Fsk mod: Cell signaling CRE-BLA (Fsk stim); AID 662, 2007; Potency, µM (series often up to 38.2 µM), inactives show at the highest dose activity change, negative = inhibition, usual class: activators; CHO CRE-bla reporter (cAMP response element driving beta-lactamase), forskolin EC10, beta-lactamase ratio; actives 2.5% (n = 71,000); active = well fitted activation curve with a large enough effect in the signal ratio, with a control signal flat, not every such curve was filed as active; inconclusive = small, poorly fitted or top-dose-only effect, or effect the other way, or a change in a side signal; the % refers to the signal ratio; note: % of control where 0% means no effect
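qHTS titration format; CRE-bla CHO reporter; stimulus EC10 NKH 477, a water-soluble forskolin. Read: CCF4 460/530 nm ratio. Potency expressed as AC50 for activators or inhibitors.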
HEK293 cAMP ctrl: qHTS Assay for Agonists of the Thyroid Stimulating Hormone Receptor: Activators of Intracellular cAMP Concentrations in Parental HEK 293 | Potency, µM (titrated, usually from 57.1 µM), for the others: at the highest dose activation, most hits filed as activators | AID 938, 2007 | parental HEK293 CNG cAMP sensor, membrane potential fluorescence | actives 2.5% (n = 73,000); note: % of control where 0% means no effect; nearly all actives have a fitted effect of over 55% in size
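Parental HEK 293 cells stably expressing a modified CNG channel (no TSHR) report cAMP rise as membrane depolarization. Membrane potential dye with 100 uM RO 20-1724 was loaded for 60 min at room temperature, then compound added for 30 min; fluorescence read at 590 nm.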
TSHR ag: qHTS Assay for Agonists of the Thyroid Stimulating Hormone Receptor | Thyrotropin receptor (Homo sapiens), P16473 | HEK293-CNG-TSHR cells (CNG channel as cAMP sensor), membrane potential dye, cAMP | Potency, µM (titrated, usually from 57.1 µM), without a hit: at the top dose activation, most hits filed as activators | actives 0.48% (n = 73,000) | AID 926, 2007; active = well fitted activation curve with a large enough effect in the main read-out, with a control signal flat, not every such curve was filed as active; inconclusive = small, poorly fitted or top-dose-only effect, or a change in a side signal; inactive = no such curve, though single readings can be large or run the other way; % of control where 0% means no effect;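 note: the control signal comes from parental cells without the receptor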
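HEK 293 cells stably expressing TSHR and a cAMP-gated CNG channel; parental CNG-only cells as counterscreen. Cells preloaded 60 min with membrane potential dye plus 100 uM RO 20-1724, then compound 30 min; fluorescence read at 590 nm.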
Tau filament bind: qHTS Assay for Tau Filament Binding. AID 596, 2007. Microtubule-associated protein tau (Homo sapiens), P10636. recombinant tau filaments, thioflavin S fluorescence, 15 h; filaments grown with octadecylsulfate alongside compound. actives 2% (n = 71,000). Potency, µM (highest dose often 57.1 µM), without a hit: at the highest dose activity change, negative = inhibition;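 note: % is set by controls: 0 for no effect and ±100 for the full control effect; actives lower thioflavin S fluorescence by blocking filaments or displacing dye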
Target sequence (P10636 whole entry, looked up): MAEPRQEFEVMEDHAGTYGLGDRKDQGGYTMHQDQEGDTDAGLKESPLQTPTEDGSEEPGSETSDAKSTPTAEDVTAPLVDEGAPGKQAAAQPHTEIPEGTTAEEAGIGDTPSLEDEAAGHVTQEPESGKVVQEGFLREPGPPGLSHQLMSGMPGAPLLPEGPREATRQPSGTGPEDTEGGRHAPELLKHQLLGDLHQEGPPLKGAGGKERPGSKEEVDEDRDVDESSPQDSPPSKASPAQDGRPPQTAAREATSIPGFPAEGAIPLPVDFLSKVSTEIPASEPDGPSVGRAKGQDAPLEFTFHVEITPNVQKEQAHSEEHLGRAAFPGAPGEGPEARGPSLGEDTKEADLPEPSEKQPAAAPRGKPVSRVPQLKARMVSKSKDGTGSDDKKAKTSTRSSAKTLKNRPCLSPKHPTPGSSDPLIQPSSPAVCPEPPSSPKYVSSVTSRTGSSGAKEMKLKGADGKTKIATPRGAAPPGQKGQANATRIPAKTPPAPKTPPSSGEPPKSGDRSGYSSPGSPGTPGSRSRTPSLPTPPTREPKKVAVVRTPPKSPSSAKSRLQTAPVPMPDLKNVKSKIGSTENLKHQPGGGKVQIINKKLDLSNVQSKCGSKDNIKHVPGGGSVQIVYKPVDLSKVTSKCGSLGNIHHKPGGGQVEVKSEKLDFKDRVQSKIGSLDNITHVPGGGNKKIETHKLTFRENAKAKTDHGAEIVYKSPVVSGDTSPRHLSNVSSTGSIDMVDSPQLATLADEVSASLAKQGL
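Read-out: ThS fluorescence, 450 nm excitation/510 nm emission; lower signal marks blocked filament formation or displaced dye. Tau at 1 uM with 30 uM ODS, 10 uM ThS, 5 mM DTT, 100 mM NaCl, 10 mM HEPES pH 7.4; 15 h, 37 C.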
ERK AVP inh: qHTS Assay for Inhibitors of the ERK Signaling Pathway using a Homogeneous Screening Assay; HEK293-V1b, vasopressin-stimulated pERK AlphaScreen; Potency, µM (top dose mostly 57.5 µM), for the others: top-dose activity, negative = inhibition, usual class: inhibitors; actives 0.99% (n = 72,000); note: % is set by controls: 0 for no effect and ±100 for the full control effect; nearly all actives have a fitted effect of over 55% in size
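HEK293 cells stably expressing V1b receptor, preincubated 30 min at 37 °C with compound, then stimulated 5 min with 25 nM vasopressin. Phospho-ERK by AlphaScreen SureFire after 5 h RT; normalized to DMSO and vasopressin; AC50 by Hill fit.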
* hit, by the source's call; i = inactive; ? = inconclusive; nt = no result shown; [ ] = dose if it differs, or a comment. Unless noted, calls come from the whole dose curve; as a rule, active = well fitted curve in the direction sought with a large enough effect; inconclusive = small, poorly fitted or top-dose-only effect, or another doubt; inactive = no such curve, though single readings can be large; an effect the other way counts as inactive or inconclusive. Potency is the fitted concentration of half-maximal effect.

SMILES | CRE Fsk mod | HEK293 cAMP ctrl | TSHR ag | Tau filament bind | ERK AVP inh
O=C(O)Cn1c(=O)oc2cc(S(=O)(=O)N3CCOCC3)ccc21 | -3% | 4% | 2% | -2% | nt
CC1=C(C(=O)OCc2ccccc2)C(c2ccc(C(C)(C)C)cc2)NC(=O)N1CCCCCC(=O)O (stereo not given) | ? | 20µM* | ? | -22% | 20%
COc1ccc(C2OCC3(COC(C)=O)C(C)C=C(C)C2C3C)cc1 (stereo not given) | nt | nt | nt | nt | 9%
Fc1ccc(OCc2nc(-c3ccc(Br)o3)no2)c(F)c1 | -3% | 2.5µM* | ? | -13% | -6%
CC[C@@H](c1ccccc1)n1c(=O)n2n(c1=O)[C@H]1[C@H](O)[C@H]3O[C@@H]3/C(=N/OCc3ccccc3)[C@@H]1CC2 | nt | -3%[11.4 µM] | 2%[11.4 µM] | nt | -1%[11.5 µM]
COC(=O)c1cc2occc2n1CC(=O)Nc1cc(OC)cc(OC)c1 | 6% | 2% | -1%[11.4 µM] | 31% | -17%
COC(=O)[C@@H]1O[C@@H](c2c(OC)c(OC)c(C)c(OC)c2OC)[C@H](C)[C@@H](O)[C@@H]1C | nt | -7%[11.4 µM] | 2%[11.4 µM] | nt | 25%[11.5 µM]
COc1ccc2nc(N3CCCC(C(=O)NCCCN4CCN(C)CC4)C3)sc2c1 (stereo not given) | -2% | -5% | 8% | 22% | 8%
COc1ccc2c(c1)C(=O)N(c1ccccc1OC)C(=O)C2(C)C | 3.2µM* | -4% | 0% | 0% | -3%
CCC(=O)N1c2ccccc2-c2nnc(SC)nc2OC1c1ccc(N(C)C)cc1 (stereo not given) | -2% | 3% | -8% | 25µM* | -20%
CCOC(=O)c1cnn2c(C(F)(F)F)cc(-c3ccccc3)nc12 | ? | ? | ? | 13µM* | 15%
CCc1c(C)sc(NC(=O)CC#N)c1C#N | ? | -2% | -5% | 13µM* | -28%
Cc1ccc(Cc2c(C)nc3nc(SCC(=O)NCc4ccco4)nn3c2C)cc1 | ? | 16µM* | ? | -4% | 11%
CCCc1cc(=O)oc2cc3oc(C)c(C)c3cc12 | ? | 25µM* | ? | 18% | 4%
Cc1scc(C(=O)N2CCN(S(C)(=O)=O)CC2)c1-c1ccccc1 | -3% | 19% | 7% | -2% | -3%
CCN(CC)C(=O)CSc1ncnc2c(-c3cccs3)nsc12 | ? | 6% | 26% | 20µM* | 10%
CC(=O)N1[C@H](C)C=C[C@]1(Cc1ccccc1)C(=O)NCCc1c[nH]c2ccccc12 | -14% | 28% | 0% | -9% | 5%
COc1ccc(C2CC(C(F)(F)F)n3nc(C(=O)NCc4c(C)nn(C)c4C)c(Cl)c3N2)cc1 (stereo not given) | -5% | 1% | 6% | 4% | 21%
CCCc1ccc(Oc2cn[nH]c2-c2ccc(O)cc2O)cc1 | ? | -3%[11.4 µM] | -13%[11.4 µM] | 0.79µM* | ?
Cc1nn(C)c(C)c1Sc1ccc(Br)cc1 | 4% | ? | ? | -9% | 24%
N[C@H](CO)Cc1cnc[nH]1 | nt | nt | nt | nt | -25%
Cc1ccc(S(=O)(=O)N2CCC(C(=O)NC3CCCCCC3)CC2)cc1 | ? | 2%[11.4 µM] | 15%[11.4 µM] | 64%[11.4 µM] | -2%
CC(C)=CCC/C(C)=C/CO/N=C1/C[C@@H](O)[C@@H](O)[C@@H]2[C@@H]3C(=O)N(c4cccc(Oc5ccccc5)c4)C(=O)[C@H]3CC[C@@H]12 | nt | -1%[11.4 µM] | -1%[11.4 µM] | nt | 7%[11.5 µM]
Cc1cc(C)c(NC(=O)C[C@H](CC(=O)O)c2cccc3ccccc23)c(C(=O)N2CCC3(CCCC3)CC2)c1 | ? | 8% | -50% | -1% | 2%
COCCn1c(SCc2ccc(C(=O)OC)o2)nc2ccccc2c1=O | 13µM* | ? | ? | 8% | ?
COCCn1nnnc1C(c1ccc(OC)cc1)N1CCN(c2ccccc2F)CC1 (stereo not given) | -12% | ? | ? | -2% | 2%
CSc1ncccc1C(=O)OCC(=O)Nc1cc(C(F)(F)F)ccc1N1CCOCC1 | 13µM* | ? | ? | 2% | 11%

Screens from PubChem BioAssay.
